This is an account of results in PubChem BioAssay AID1662 (Broad Institute, 2009).

SMILES strings stand for the structures. Screen size: about 300,000 compounds; about 4,000 (1.3%) were called active. Shown is part of a subset that was picked to be rich in actives. Unmarked numbers belong to inactive results.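 How the source made its calls: active means mean replicate score, as percent of positive control median, at least 50; inconclusive means mean below 50 but one replicate at or above 50; inactive means mean and every replicate below 50.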

The test can be described thus: kanamycin survival loss of SKKanGAS strain – BacTiter-Glo luminescence, streptokinase expression inhibitor project, primary screen (AID 1662).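 Further: strain carries kanamycin resistance gene driven by streptokinase promoter and grows in 40 µg/ml kanamycin; loss of luminescence reflects streptokinase promoter inhibition or plain growth inhibition; 0% = median of DMSO wells and 100% = positive control at its reference dose.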 Conditions: S. pyogenes SKKanGAS, kanamycin growth, 6 h, at 7.5 µM, stronger effect = higher value.
The inhibition is the drop in the measured response relative to a control, in per cent. As to `O=c1[nH]c(=O)n(Cc2ccccc2)c(O)c1/C=N/Nc1c(F)c(F)c(F)c(F)c1F`, the inhibition is 6.55%.

For `CCCCCn1c(=O)c(C(=O)NCc2ccccc2)c(O)c2ccccc21`, the inhibition was 86% (active).

For the compound `CCCCn1c(=O)c(C(=O)Nc2ccccc2Cl)c(O)c2ccccc21`, the inhibition is -1.86%.

For `CCCCCn1c(=O)c(C(=O)NCc2ccccn2)c(O)c2ccccc21`, the inhibition is 6.78%.

For the compound `COC(=O)C1=C(c2cc3ccccc3o2)C[C@@H]2CC[C@H]1N2C(=O)NC1CCCCC1`, the inhibition was 7.09%.

For the compound `O=[N+]([O-])c1ccc(C2C3C(c4ccccc4)=NC4(CCCCC4)N32)cc1` (stereo not given), the inhibition is 4.96%.

Consider `COC(=O)N(c1ccc(OC)cc1)P1(=S)OCCC(C)O1` (stereo not given), for which the inhibition was -2.38%.

Take `CC1(C)C(c2ccccc2)=NC(c2cccnc2)=[N+]1[O-]`: the inhibition was -22%.

As to `O=C(N/N=C/c1c(O)n(C2CC2)c(=S)[nH]c1=O)c1ccccc1`, the inhibition is -1.33%.

In the case of `Cc1cccc(NC(=O)OC2CN3CCC2CC3)c1` (stereo not given), the inhibition is 0.418%.

Consider `O=C(N/N=C/c1c(O)n(Cc2ccccc2)c(=O)[nH]c1=O)c1ccccc1`, for which the inhibition was 56.7% (active).

In the case of `O=C(Cc1ccccc1)N1CCN(C2CCCCCC2)CC1`, the inhibition is 4.36%.

Consider `COc1ccccc1OC(=O)c1ccc(C)c(S(=O)(=O)N2CCOCC2)c1`, for which the inhibition was 3.63%.

For the compound `CCCCCCCCCCCCn1ccc(=N)cc1`, the inhibition is 93.3% (active).

Turning to `CCOP(=S)(OCC)SCOC(=O)NCC(=O)OC`, the inhibition is 3.28%.
